Structures are written as SMILES. Inconclusive results are not listed. Calls of active or inactive are those of the source. Calls follow the shape of the dose curve; as a rule, active = well fitted cell-killing curve with a large enough effect in the repeat runs; inconclusive = weak or mixed curves, or effect the other way; inactive = flat fitted curve, though single readings scatter.

The nature of the assay: qHTS assay to identify small molecule antagonists of the retinoid acid receptor (RAR) signaling pathway - cell viability counter screen (AID 1159551). Also: nearly all actives have a fitted effect of over 35% in size. The following applies: C3RL4 cells viability, ATP luminescence (CellTiter-Glo), 6 h; series mostly up to 92.4 µM. The source says:
U.S. Tox21 Program National Center for Advancing Translational Sciences [NCATS] NIH Chemical Genomics Center [NCGC] U.S. Environmental Protection Agency [EPA] National Institutes of Environmental Health Sciences [NIEHS] National Toxicology Program [NTP] U.S. Food and Drug Administration [FDA] Tox21 Assay Overview: All-trans Retinoic acid (atRA) is the potent natural metabolite of retinol and plays an important role in normal embryonic development and maintenance of cellular phenotype in adult animals. atRA is the activating ligand for the retinoic acid receptors (RARs) which form heterodimers with retinoid X receptors (RXRs) on the retinoic acid response element (RARE). Through activation of the RAR/RXRs nuclear receptors, atRA regulates the transcription of a large number of protein-coding genes and regulatory RNAs. Intracellular levels of atRA are controlled by the retinol signaling pathway (RSP) that regulates the biosynthesis and catabolism of atRA to maintain physiological levels. Chemicals that interfere with the RSP can cause abnormal intracellular levels of atRA and therefore are potential developmental toxicants. To assess compounds for the potential adverse effect on embryonic development through interfering with retinol signaling, a cell-based RARE luciferase reporter gene assay was used. C3RL4 cell line (OARSA/CFSAN/FDA, Laurel, MD) was used to screen Tox21 10K compound library for identifying inhibitors of the RSP. Also cytotoxicity was assessed by determining the viability of cells based on the quantitation of ATP.
Tox21 Assay Protocol Summary: C3RL4 cells were seeded at 1,000/well in 4 uL of assay medium into white solid 1,536-well tissue culture plates (Greiner Bio-One North America Inc. Monroe, NC) using a Multidrop Combi (Thermo Scientific, Waltham, MA) dispenser. After incubation at 37 C and 5% CO2 for an overnight, 23 nL of compounds dissolved in DMSO, positive control or DMSO only were transferred by a Pintool station (Kalypsys, San Diego, CA). One ul of 1 uM (final concentration) of Retinol was added right after the compound addition by using a Flying Reagent Dispenser (FRD) (Aurora Discovery, San Diego, CA). After 6 hr incubation at 37 C and 5% CO2, 5 uL of CellTiter-Glo reagent (Promega Corporation, Madison, WI) was added to each assay plate using an FRD. Luminescence was quantified on a ViewLux plate reader (PerkinElmer, Waltham, MA) after 30 min incubation at room temperature.
(Quantitative high-throughput screening tests each substance at several concentrations.)
In the case of `C[C@]12CC[C@@H]3c4ccc(O)cc4CC[C@H]3[C@@H]1CCC2=O`, the compound was classed as inactive. Next, `CC(=O)c1ccc(S(=O)(=O)NC(=O)NC2CCCCC2)cc1`: “inactive”; `Cc1cnc(NC(=O)C2=C(O)c3ccccc3S(=O)(=O)N2C)s1`: “inactive”; `OCCCc1ccccc1`: “inactive”. Turning to `CC1(C)O[C@@H]2[C@@H](CO[C@@]3(COS(N)(=O)=O)OC(C)(C)O[C@@H]23)O1`, the outcome was inactive.

Turning to `C=CC(=O)NC(C)(C)CS(=O)(=O)O`, the outcome was inactive. Next, `C[C@]12C[C@H](O)[C@H]3[C@@H](CCC4=CC(=O)CC[C@@]43C)[C@@H]1CC[C@@H]2C(=O)CO`: “inactive”; `O=[N+]([O-])c1ccc(O)cc1`: “inactive”; `Cn1cnc2c1c(=O)[nH]c(=O)n2C`: “inactive”. Next, `C[C@]12C=CC(=O)C=C1CC[C@@H]1[C@@H]2C(=O)C[C@@]2(C)[C@H]1CC[C@]2(O)C(=O)CO`: “inactive”. Next, `C=C(C)OC(C)=O`: “inactive”; `CCCCCCCCCCCCCCCCCC(=O)OCC(O)CO` (stereo not given): “inactive”. Take `COC(=O)C1CCC(C(=O)OC)CC1` (stereo not given): the compound was called inactive. Next, `NC(=O)N1c2ccccc2C=Cc2ccccc21`: “inactive”.

For `Nc1cccc(N)c1`, the call was inactive.

Consider `CCCCCCCCOc1ccc(C(=O)c2ccccc2)c(O)c1`, for which the call was inactive. For the compound `Cc1cccc(Nc2cc(Cl)nc(SCC(=O)O)n2)c1C`, the outcome was inactive. Next, `CN/C(=C\[N+](=O)[O-])NCCSCc1ccc(CN(C)C)o1`: “inactive”; `Cc1cccc2ccccc12`: “inactive”; `O=c1c(-c2ccc(O)cc2)coc2cc(O)cc(O)c12`: “inactive”. As to `COCCOCCOC`, the result was inactive. `COc1cc(O)c(C(=O)c2ccccc2)cc1S(=O)(=O)O`: the result was inactive. Turning to `OC[C@@H](O)[C@@H](O)[C@H](O)[C@H](O)CO`, the compound was called inactive.

In the case of `NC(=O)OCC(COC(N)=O)c1ccccc1`, the result was inactive. Take `COC(=O)c1ccc(C=O)cc1`: the call was inactive.

In the case of `Cc1c(N(C)CS(=O)(=O)O)c(=O)n(-c2ccccc2)n1C`, the compound was classed as inactive. Next, `O=C(O)CN(CC(=O)O)CC(=O)O`: “inactive”; `Oc1cccc(O)c1`: “inactive”. With `COCC(C)N` (stereo not given), the result was inactive. Next, `CC(C)(C)CC(C)(C)c1ccc(O)c(-n2nc3ccccc3n2)c1`: “inactive”. Next, `COc1ccccc1NC(=O)CC(C)=O`: “inactive”. Consider `CCCCC/C(C=O)=C\c1ccccc1`, for which the outcome was inactive. Regarding `CN(C)Cc1cc(CN(C)C)c(O)c(CN(C)C)c1`, the result was inactive. In the case of `COc1ccc(C(=O)c2ccccc2)c(O)c1`, the compound was called inactive.

As for `NC(=O)NO`, the outcome was inactive. Next, `CCCCOC(=O)CCCCCCCCC(=O)OCCCC`: “inactive”; `C[C@]12CC[C@@H]3c4ccc(O)cc4C[C@@H](CCCCCCCCCS(=O)CCCC(F)(F)C(F)(F)F)[C@H]3[C@@H]1CC[C@@H]2O` (stereo not given in full): “inactive”; `CC(O)COc1ccccc1` (stereo not given): “inactive”. Next, `CCCCOCCOCCOC(C)=O`: “inactive”; `C#C[C@]1(O)CC[C@H]2[C@@H]3CCC4=CC(=O)CC[C@@H]4[C@H]3CC[C@@]21CC`: “inactive”.

These data come from PubChem BioAssay (Tox21).
